# Lamin A splicing – LMNA splicing modulation; AID 1487; HeLa LMNA splicing GFP/RFP minigene ratio, 48 h; Potency, µM (titrated, usually from 46.1 µM), for inactives: at the top dose ratio change, negative = inhibition, usual class: inhibitors; 0.01% of 200,000 active; active = well fitted inhibition curve with a large enough effect in the signal ratio, with a control signal flat, not every such curve was filed as active; inconclusive = small, poorly fitted or top-dose-only effect, or effect the other way, or a change in a side signal; the % refers to the signal ratio; also: potency is read from the fitted curve at half-maximal effect
#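 S3 HeLa cells stably expressing lamin A-EGFP splicing minigene plus DsRed2, 600 cells/well, 48 h compound exposure at 37C. Laser-scanning cytometry; analysed as GFP (500-530 nm)/RFP (575-640 nm) total intensity ratio; 0.5% DMSO vehicle.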
# HPGD inh – blocks human HPGD enzyme activity | purified HPGD, NADH fluorescence kinetic, PGE2 substrate | AID 894 | P15428 | 4.3% of 150,000 active | Potency, µM, for inactives: at the highest dose activity change, negative = inhibition, actives largely listed as inhibitors; also: potency is read from the fitted curve at half-maximal effect
# Target sequence (P15428 whole entry, looked up): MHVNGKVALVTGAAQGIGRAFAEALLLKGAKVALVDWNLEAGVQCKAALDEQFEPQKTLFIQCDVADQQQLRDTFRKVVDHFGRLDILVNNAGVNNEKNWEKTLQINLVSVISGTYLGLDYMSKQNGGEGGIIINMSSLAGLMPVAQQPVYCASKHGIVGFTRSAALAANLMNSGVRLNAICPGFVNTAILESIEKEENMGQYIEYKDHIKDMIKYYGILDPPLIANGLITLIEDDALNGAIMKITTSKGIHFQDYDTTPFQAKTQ
#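 NADH formation kinetics: reaction with 30 uM PGE2 and 1 mM NAD+ (final), 20 nM enzyme, Tris-HCl pH 8 with Tween 20, after 15 min compound preincubation at room temperature. Fluorescence change, last versus first of five reads.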
# KinaseGlo FLuc – blocks Kinase-Glo luciferase, a counter-screen artifact | Kinase-Glo luciferase, ATP luminescence, 8 min | Q27757 | AID 1379 | Potency, µM (series often up to 38.3 µM), without a hit: at the highest dose activity change, negative = inhibition, usual class: inhibitors | 0.28% of 200,000 active; active = well fitted inhibition curve with a large enough effect; inconclusive = small, poorly fitted or top-dose-only effect; also: potency is read from the fitted curve at half-maximal effect; nearly all actives have a fitted effect of over 60% in size
#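 Recombinant Kinase-Glo luciferase, 10 uM ATP (linear range), luciferin; imidazole pH 7.2 / KCl / MgCl2 / Tween / BSA buffer; 8 min RT; luminescence.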
# ALDH1A1 block – ALDH1A1 (human) enzyme inhibition; Purified ALDH1A1, NADH fluorescence, propionaldehyde substrate; 7.3% of 220,000 active; Potency, µM (series often up to 75.3 µM), for inactives: at the highest dose activity, negative = inhibition, hits mostly inhibitors;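 also: potency is read from the fitted curve at half-maximal effect; plate controls were no enzyme wells and a reference inhibitor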
# Target sequence (P00352 whole entry, looked up): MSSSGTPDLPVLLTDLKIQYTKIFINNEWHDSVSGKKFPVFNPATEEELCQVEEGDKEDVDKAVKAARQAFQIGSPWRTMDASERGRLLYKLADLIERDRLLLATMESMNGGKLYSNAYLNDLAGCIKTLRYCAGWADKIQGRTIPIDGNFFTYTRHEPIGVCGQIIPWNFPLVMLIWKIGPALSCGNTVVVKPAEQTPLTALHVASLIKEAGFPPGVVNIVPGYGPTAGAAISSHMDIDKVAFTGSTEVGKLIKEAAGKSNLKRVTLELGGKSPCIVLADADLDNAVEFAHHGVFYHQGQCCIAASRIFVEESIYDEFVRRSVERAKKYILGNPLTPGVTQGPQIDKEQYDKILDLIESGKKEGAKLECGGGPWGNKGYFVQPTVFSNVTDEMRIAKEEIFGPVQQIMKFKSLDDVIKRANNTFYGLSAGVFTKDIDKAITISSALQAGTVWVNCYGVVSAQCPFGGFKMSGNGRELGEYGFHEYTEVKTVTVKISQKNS
# PNC inhibitor – blocks assembly of the perinucleolar compartment; PC3M PTB-GFP, PNC prevalence imaging, 16 h; active compounds read low; activity change (PNC), negative = inhibition, % at 10 µM; 3.1% of 140,000 active; AID 2417;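 active = readout at or below -70, meaning at least 70% loss of cells showing the perinucleolar compartment, a nuclear body marking cancer cells; inconclusive = readout between -30 and a set limit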;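 also: plate controls were DMSO wells for no effect and camptothecin positive control wells for full effect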
#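 PC3M cells stably expressing PTB-GFP, 750–1000 cells/well, treated 16 h at 37 °C with compound (23 nl of library stock), in duplicate. After paraformaldehyde fixation and Hoechst stain, imaged at 20x; PNC prevalence scored by image analysis.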
# Numbers without * were called inactive; u = inconclusive; x = no result shown; [ ] = another dose, or the depositor's remark. In the library only some 10% were active in any assay of this set; here they are far more common. Unless noted, calls follow the shape of the dose curve; as a rule, active = well fitted inhibition curve with a large enough effect (not every such curve was filed as active); inconclusive = small, poorly fitted or top-dose-only effect, or another doubt; inactive = no such curve, though single readings can be large or run the other way. Unless noted, % is scaled to controls: 0 for no effect and ±100 for the full control effect.
SMILES,Lamin A splicing,HPGD inh,KinaseGlo FLuc,ALDH1A1 block,PNC inhibitor
CN(C)CCCN1c2ccccc2Sc2ccc(C(F)(F)F)cc21,u,-2.0%,-1.9%,11.0%,-114.6*
CCOC(=O)N/N=C1/C[C@@H](O)[C@@H](O)[C@@H]2[C@@H]3C(=O)N(Cc4ccc5c(c4)OCO5)C(=O)[C@H]3CC[C@@H]12,x,x,x,3.8%[13.5 µM],x
CC1CCc2c(cc(-c3ccccc3)n2-c2ccc(C(=O)NC(C)C)cc2)C1 (stereo not given),3.7%[46 µM],x,x,x,x
Cc1sc2nc(C3CC3)nc(SCC(=O)N3CCc4ccccc4C3)c2c1C,-13.1%,u,0.5%,14.1µM*,u
Cc1ccsc1/C=N/n1c(-c2cc(-c3ccccc3)n[nH]2)n[nH]c1=S,x,x,x,-2.2%,x
CC1CCCN(C(=O)c2ccc3c(=O)n(Cc4ccc5c(c4)OCO5)c(=S)[nH]c3c2)C1 (stereo not given),u,5.01µM*,0.0%,10µM*,5.7
CCOc1ncccc1C(=O)NCc1ccc(C)cc1,-1.0%,15.8µM*,-0.8%,-0.5%,u
COc1ccc(C(=O)c2ccc(OC)cc2O)c(O)c1,-8.5%,x,x,7.4%,34.2
COCCNc1nnc(SCC(=O)c2ccc3c(c2)OCO3)s1,13.9%,u,-4.3%,u,u
Cn1cc(S(=O)(=O)N2CCCCCC2)cc1C(=O)NCc1ccc(Cl)cc1,-22.9%[46 µM],x,x,x,x
Cc1cc(C)n2nc(/C(C#N)=C/c3ccccn3)c(C#N)c2n1,u,x,-2.4%,14.1µM*,x
COc1ccc(NC(=O)c2c(NCc3cccc(OC)c3)sc3c2CCC3)cc1,5.0%[46 µM],x,x,x,x
COc1ccc(C(=O)/C=C/c2cn(CC(O)CN3CCOCC3)c3ccccc23)cc1 (stereo not given),u,-9.7%,1.5%,u,-25.2
COc1ccc(N2C(=O)CC(n3c(CCCCO)nc4ccccc43)C2=O)cc1 (stereo not given),-4.6%,-18.0%,0.2%,3.55µM*,-28.4
COc1cccc(Cn2c(=O)c(-c3cccc(F)c3)nc3cncnc32)c1,x,20µM*,-3.3%,-6.6%,x
c1ccc2c(CN3CCN(Cc4c[nH]c5ccccc45)CC3)c[nH]c2c1,x,-12.4%,-2.7%[7.66 µM],-11.2%[13.5 µM],x
CCCC(C)NNC(=O)c1cc2ccccc2[nH]1 (stereo not given),15.6%,12.6µM*,0.3%,12.9%,26.7
C/C(=N\NC(=O)c1ccc(-c2ccccc2)cc1)c1cccc(N)c1,-6.5%[46 µM],x,-1.7%,22.4µM*,x
Cc1ccccc1C(=O)NNC(=S)NC(=O)c1ccccc1,u,-22.0%,2.2%,14.1µM*,u
O=C(CNS(=O)(=O)c1ccccc1)OCC(=O)c1ccc(OC(=O)c2ccccc2)cc1,6.7%[0.0737 µM],-2.7%,-2.2%,-1.6%,82.2
COc1ccc(NC(=O)CN(C)CC(=O)Nc2ccc(Cl)c(S(=O)(=O)N(C)C)c2)cc1,-3.9%[46 µM],x,1.4%,u,x
COc1ccccc1NC(=O)c1cc2c(=O)n(Cc3cccs3)ccc2nc1C,-3.4%[46 µM],x,x,x,x
COc1ccc(-c2ccc3c(n2)CCCN3C[C@H](O)CN2CCCc3nc(-c4ccc(Br)cc4)ccc32)cc1,x,x,x,-14.2%[13.5 µM],x
COc1cccc(S(=O)(=O)Nc2ccc(C(=O)NCc3ccco3)cc2)c1,-10.7%,u,3.4%,28.2µM*,36.0
Cc1cccc(NC(c2ccc(O)cc2)c2ccc3ccc(C)nc3c2O)n1 (stereo not given),u,17.8µM*,-3.0%,7.94µM*,-16.5
SMILES,Lamin A splicing,HPGD inh,KinaseGlo FLuc,ALDH1A1 block,PNC inhibitor
CCCCCCn1c(CN2CCN(CCO)CC2)nc2c1c(=O)n(C)c(=O)n2C,-7.4%,-7.1%,-1.1%,3.98µM*,45.9
O=C(c1cc(-c2ccco2)nn1-c1cccc(Cl)c1)N1CCCCC1,1.0%,1.58µM*,4.2%,3.55µM*,u
Nc1ccc(C(=O)N(CCO)CCO)cc1,x,x,2.3%,-1.2%,x
COc1ccc(Cl)cc1N=Nc1ncc[nH]1,x,-12.9%,0.5%,u,x
CCn1cnc2c(cnn2-c2ccccc2)c1=O,u,-17.6%,-4.6%,-11.7%,u
COc1ccc2[nH]c(C)c(CN3CCCCC3)c(=O)c2c1,-3.6%,-23.8%,2.0%,u,8.4
Cc1nc(-c2cnn(-c3ccccc3)c2)c2cc(C)oc2n1,-1.9%,u,-1.6%,u,u
CCOC(=O)C1(CC2CCCCO2)CCN(C2CCSCC2)CC1 (stereo not given),x,x,x,6.1%,x
COC(=O)C1C(=O)c2c([nH]c(C(=O)OC3CCCC3C)c2C)CC1C (stereo not given),-15.1%,-4.9%,0.3%,12.6µM*,-8.4
O=C(O)c1ccc(C(=O)C(=O)c2ccccc2)cc1,-1.1%[46 µM],x,x,x,x
Cc1ccc(S(=O)(=O)C2(C(=O)N3CCCC(C)C3)CC2)cc1 (stereo not given),12.7%,25.1µM*,-2.3%,1.1%,53.5
O=C(N/N=C/c1cn(-c2ccccc2)nc1-c1cc2ccccc2o1)c1cccnc1,u,u,-4.9%,u,-106.3*
O=C(CN1CC(c2ccccc2)CC1=O)N/N=C/c1cc(Br)ccc1O (stereo not given),u,u,3.0%,25.1µM*,56.9
Cc1ccccc1NC1=CC(=O)CC(C)(C)C1,-9.5%,-25.7%,-5.3%,-1.4%,5.2
CC(C)Cn1cc(NC(=O)N2CCN(c3ccc(F)cc3)CC2)c2ccccc2c1=O,9.1%[46 µM],x,x,x,x
CC(=O)C1=C(O)C=C2Oc3c(C(C)=O)c(O)c(C)c(O)c3C2(C)C1=O (stereo not given),x,-4.7%,-0.5%,-4.5%,x
Cc1ccc(N(CC(C)C)S(=O)(=O)c2nnc(NC(=O)c3cccs3)s2)cc1,12.0%[46 µM],x,x,x,x
COc1cccc(CNC(=O)c2ccc3nc(-c4ccccc4)c(-c4ccccc4)nc3c2)c1OC,-11.8%[46 µM],x,x,x,x
CC(Oc1ccccc1)C(=O)Nc1ccc(C(=O)OCc2cc(=O)n3ccsc3n2)cc1 (stereo not given),-7.6%[46 µM],x,x,x,x
Cc1ccc(S(=O)(=O)Nc2cc(C(C)C)c(O)cc2C)cc1,u,-7.9%,5.3%,2µM*,-14.4
C=C[C@@H](C1=CC(=O)C(OC)=C(OC)C1=O)c1ccccc1,x,20µM*,3.0%,-10.1%,x
COc1ccccc1/C=C/C=N/n1c(-c2cc(C)[nH]n2)n[nH]c1=S,-9.9%,14.1µM*,1.1%,u,7.6
CCCCc1nc2ccccc2c(NC(=O)CN2CCCC2)c1CCC,-7.1%,-5.3%,1.5%,u,-100.0*
Cc1ccc(NC(=O)COCc2cc(-c3cccs3)on2)cc1Cl,2.1%[46 µM],x,x,x,x
Cc1cc(CNCc2c(C(=O)N3CCCCCCC3)nc3ccc(Cl)cn23)nn1C,11.3%[46 µM],x,-0.8%,15.8µM*,x
CSc1ccc(C(=S)N2CCN(CCO)CC2)cc1,-4.5%,25.1µM*,1.2%,22.4µM*,u
CC(C)(C)C(=O)NC(=S)Nc1sc2c(c1C#N)CCCCC2,-7.8%,-22.5%,1.3%,22.4µM*,17.6
Cc1oc(C(C)(C)C)cc1C(=O)N1CCN(C(c2ccccc2)c2ccccc2)CC1,7.7%[46 µM],x,x,8.91µM*,x
Cc1ccccc1CS(=O)(=O)Cc1ccc(C(=O)NCCCN2CCOCC2)o1,2.9%,0.7%,-0.9%,4.4%,-89.8*
c1ccc(-c2nnc(CN3CCCc4ccccc43)o2)cc1,-4.1%,u,0.0%,8.91µM*,-2.1
